Source: ChEMBL document CHEMBL1961873, “Compounds: GSK PKIS; Assays: Nanosyn kinase panel” (2012)

Columns and labels:
[1] = molecular target: High affinity nerve growth factor receptor (Homo sapiens) (UniProt P04629); settings: at 1 µM;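 also: each value is the mean percent inhibition of TRKA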
[2] = molecular target: BDNF/NT-3 growth factors receptor (Homo sapiens) (UniProt Q16620); settings: at 0.1 µM
[3] = molecular target: BDNF/NT-3 growth factors receptor (Homo sapiens) (UniProt Q16620); settings: at 1 µM
[4] = molecular target: NT-3 growth factor receptor (Homo sapiens) (UniProt Q16288); settings: at 0.1 µM
[5] = molecular target: NT-3 growth factor receptor (Homo sapiens) (UniProt Q16288); settings: at 1 µM
[6] = molecular target: T1, Tyrosine-protein kinase TXK (Homo sapiens) (UniProt P42681); settings: at 0.1 µM
T1 sequence (whole entry): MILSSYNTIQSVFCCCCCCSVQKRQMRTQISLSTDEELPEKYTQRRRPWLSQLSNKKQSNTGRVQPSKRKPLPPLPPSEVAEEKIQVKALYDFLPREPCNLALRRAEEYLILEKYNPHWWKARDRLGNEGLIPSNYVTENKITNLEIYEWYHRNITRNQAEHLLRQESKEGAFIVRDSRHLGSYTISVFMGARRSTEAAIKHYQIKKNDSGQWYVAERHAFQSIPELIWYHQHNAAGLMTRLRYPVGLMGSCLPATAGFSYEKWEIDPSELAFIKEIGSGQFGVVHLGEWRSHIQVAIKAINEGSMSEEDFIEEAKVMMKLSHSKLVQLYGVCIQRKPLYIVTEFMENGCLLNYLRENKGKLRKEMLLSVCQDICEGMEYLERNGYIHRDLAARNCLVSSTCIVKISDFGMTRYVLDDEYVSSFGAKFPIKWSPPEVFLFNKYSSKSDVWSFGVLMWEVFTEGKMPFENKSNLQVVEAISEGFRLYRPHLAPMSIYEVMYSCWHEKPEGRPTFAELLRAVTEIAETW

[7] = molecular target: T1, Tyrosine-protein kinase TXK (Homo sapiens); settings: at 1 µM
[8] = molecular target: Non-receptor tyrosine-protein kinase TYK2 (Homo sapiens) (UniProt P29597); settings: at 0.1 µM;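 also: each value is a mean of the inhibition readings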
[9] = molecular target: T2, Dual specificity protein kinase TTK (Homo sapiens) (UniProt P33981); settings: at 1 µM;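 also: reported figures are mean TTK inhibition at 1 µM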
T2 sequence (whole entry): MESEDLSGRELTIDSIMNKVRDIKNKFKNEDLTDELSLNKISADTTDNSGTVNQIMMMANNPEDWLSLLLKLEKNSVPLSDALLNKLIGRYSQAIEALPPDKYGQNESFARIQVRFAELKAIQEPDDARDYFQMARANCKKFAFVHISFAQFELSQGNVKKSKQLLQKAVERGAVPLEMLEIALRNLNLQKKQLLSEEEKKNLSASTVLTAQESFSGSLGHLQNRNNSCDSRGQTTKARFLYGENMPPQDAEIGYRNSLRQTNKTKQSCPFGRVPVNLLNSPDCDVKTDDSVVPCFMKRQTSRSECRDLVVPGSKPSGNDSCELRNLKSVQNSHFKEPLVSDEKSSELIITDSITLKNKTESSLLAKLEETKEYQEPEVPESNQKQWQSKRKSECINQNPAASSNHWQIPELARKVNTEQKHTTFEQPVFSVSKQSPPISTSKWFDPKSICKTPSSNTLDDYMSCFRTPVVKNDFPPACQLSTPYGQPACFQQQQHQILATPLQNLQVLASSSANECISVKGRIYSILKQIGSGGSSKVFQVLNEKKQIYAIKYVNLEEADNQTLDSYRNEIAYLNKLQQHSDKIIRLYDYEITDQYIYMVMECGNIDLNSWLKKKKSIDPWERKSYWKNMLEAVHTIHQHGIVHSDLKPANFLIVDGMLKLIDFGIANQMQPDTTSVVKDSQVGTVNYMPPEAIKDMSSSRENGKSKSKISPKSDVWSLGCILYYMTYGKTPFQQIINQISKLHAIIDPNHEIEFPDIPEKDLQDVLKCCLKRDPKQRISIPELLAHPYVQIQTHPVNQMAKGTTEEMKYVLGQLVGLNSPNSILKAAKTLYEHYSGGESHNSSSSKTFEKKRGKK

[10] = molecular target: T3, Aurora kinase A (Homo sapiens) (UniProt O14965); settings: at 0.1 µM
T3 sequence (whole entry): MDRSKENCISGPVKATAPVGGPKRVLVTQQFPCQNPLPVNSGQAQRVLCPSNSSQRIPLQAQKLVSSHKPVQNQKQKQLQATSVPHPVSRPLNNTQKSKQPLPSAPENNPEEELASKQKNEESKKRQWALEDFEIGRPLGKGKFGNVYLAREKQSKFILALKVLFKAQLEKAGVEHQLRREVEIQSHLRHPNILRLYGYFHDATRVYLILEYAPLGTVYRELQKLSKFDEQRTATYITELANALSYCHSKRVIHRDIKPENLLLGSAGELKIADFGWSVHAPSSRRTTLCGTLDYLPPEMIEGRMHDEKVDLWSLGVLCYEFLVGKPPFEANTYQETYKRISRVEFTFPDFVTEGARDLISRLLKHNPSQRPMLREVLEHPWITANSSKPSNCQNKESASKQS

[11] = molecular target: T3, Aurora kinase A (Homo sapiens); settings: at 1 µM
[12] = molecular target: Aurora kinase B (Homo sapiens) (UniProt Q96GD4); settings: at 0.1 µM
[13] = molecular target: Aurora kinase B (Homo sapiens) (UniProt Q96GD4); settings: at 1 µM
[14] = molecular target: T4, Aurora kinase C (Homo sapiens) (UniProt Q9UQB9); settings: at 0.1 µM
T4 sequence (whole entry): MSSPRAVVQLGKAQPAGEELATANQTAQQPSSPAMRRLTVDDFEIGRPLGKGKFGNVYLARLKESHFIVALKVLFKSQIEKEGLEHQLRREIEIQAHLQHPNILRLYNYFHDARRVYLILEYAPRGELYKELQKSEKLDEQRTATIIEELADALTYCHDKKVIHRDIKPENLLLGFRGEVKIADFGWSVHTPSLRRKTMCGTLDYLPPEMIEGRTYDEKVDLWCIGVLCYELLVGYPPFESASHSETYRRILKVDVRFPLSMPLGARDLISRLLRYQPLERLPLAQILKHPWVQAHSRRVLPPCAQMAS

[15] = molecular target: T4, Aurora kinase C (Homo sapiens); settings: at 1 µM
[16] = molecular target: Serine/threonine-protein kinase 10 (Homo sapiens) (UniProt O94804); settings: at 0.1 µM
[17] = molecular target: Serine/threonine-protein kinase 10 (Homo sapiens) (UniProt O94804); settings: at 1 µM
[18] = molecular target: T5, Mitogen-activated protein kinase kinase kinase kinase 2 (Homo sapiens) (UniProt Q12851); settings: at 0.1 µM
T5 sequence (whole entry): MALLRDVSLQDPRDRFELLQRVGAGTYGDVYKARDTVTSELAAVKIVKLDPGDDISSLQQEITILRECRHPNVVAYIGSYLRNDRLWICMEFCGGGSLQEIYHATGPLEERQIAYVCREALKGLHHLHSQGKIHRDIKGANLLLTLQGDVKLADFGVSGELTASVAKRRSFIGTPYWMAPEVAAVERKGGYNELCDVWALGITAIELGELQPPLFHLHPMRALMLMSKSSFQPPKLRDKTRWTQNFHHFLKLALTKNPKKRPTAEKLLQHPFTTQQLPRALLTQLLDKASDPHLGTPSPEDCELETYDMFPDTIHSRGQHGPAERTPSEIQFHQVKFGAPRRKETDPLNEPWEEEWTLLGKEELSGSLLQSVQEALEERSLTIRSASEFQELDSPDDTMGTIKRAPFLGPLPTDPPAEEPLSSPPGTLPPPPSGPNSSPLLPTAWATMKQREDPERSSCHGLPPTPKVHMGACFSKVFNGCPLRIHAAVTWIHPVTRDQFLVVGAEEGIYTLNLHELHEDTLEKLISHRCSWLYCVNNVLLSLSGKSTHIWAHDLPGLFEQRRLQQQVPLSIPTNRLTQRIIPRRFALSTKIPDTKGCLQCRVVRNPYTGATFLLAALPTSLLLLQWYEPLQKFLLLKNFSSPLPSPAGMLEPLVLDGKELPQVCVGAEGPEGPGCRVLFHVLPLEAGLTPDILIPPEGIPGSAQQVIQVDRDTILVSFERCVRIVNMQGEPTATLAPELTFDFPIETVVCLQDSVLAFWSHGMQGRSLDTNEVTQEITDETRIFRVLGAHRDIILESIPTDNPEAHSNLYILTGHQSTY

[19] = molecular target: T5, Mitogen-activated protein kinase kinase kinase kinase 2 (Homo sapiens); settings: at 1 µM
[20] = molecular target: Mitogen-activated protein kinase kinase kinase kinase 4 (Homo sapiens) (UniProt O95819); settings: at 0.1 µM
Mitogen-activated protein kinase kinase kinase kinase 4 (Homo sapiens), sequence (O95819 2-1239 limits assumed): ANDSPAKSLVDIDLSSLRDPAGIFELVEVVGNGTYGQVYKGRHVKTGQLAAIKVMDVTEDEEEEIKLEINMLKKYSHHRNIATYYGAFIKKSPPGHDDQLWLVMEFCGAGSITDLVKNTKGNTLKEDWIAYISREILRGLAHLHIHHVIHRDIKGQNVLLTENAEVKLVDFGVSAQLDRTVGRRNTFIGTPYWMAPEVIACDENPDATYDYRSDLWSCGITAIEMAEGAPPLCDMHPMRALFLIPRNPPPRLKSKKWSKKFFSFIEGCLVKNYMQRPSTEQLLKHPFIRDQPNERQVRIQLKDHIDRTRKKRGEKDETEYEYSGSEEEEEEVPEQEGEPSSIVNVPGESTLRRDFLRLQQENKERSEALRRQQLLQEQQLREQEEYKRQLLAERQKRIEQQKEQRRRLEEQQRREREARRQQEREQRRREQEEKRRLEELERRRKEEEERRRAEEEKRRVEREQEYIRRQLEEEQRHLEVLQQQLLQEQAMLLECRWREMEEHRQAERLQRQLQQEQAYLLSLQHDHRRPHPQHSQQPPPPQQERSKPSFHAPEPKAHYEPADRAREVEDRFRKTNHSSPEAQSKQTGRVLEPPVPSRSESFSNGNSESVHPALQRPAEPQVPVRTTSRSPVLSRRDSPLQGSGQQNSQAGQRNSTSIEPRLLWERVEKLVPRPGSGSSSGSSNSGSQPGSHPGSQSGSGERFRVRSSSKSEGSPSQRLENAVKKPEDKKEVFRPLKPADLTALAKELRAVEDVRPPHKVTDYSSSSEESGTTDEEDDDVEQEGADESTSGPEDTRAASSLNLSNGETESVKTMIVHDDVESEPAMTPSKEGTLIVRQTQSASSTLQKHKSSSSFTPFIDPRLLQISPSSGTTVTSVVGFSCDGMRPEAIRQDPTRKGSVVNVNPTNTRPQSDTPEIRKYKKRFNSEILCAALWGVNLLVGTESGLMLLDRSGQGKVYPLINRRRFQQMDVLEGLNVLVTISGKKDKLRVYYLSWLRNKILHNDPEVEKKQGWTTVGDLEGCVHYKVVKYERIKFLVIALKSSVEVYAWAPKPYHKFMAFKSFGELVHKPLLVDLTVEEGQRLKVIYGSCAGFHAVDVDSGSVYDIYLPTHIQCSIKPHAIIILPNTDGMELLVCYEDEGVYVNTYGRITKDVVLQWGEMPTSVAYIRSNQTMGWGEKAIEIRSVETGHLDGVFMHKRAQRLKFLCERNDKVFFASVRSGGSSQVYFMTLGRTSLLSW

Serine/threonine-protein kinase 10 (Homo sapiens), sequence (O94804 whole entry, looked up): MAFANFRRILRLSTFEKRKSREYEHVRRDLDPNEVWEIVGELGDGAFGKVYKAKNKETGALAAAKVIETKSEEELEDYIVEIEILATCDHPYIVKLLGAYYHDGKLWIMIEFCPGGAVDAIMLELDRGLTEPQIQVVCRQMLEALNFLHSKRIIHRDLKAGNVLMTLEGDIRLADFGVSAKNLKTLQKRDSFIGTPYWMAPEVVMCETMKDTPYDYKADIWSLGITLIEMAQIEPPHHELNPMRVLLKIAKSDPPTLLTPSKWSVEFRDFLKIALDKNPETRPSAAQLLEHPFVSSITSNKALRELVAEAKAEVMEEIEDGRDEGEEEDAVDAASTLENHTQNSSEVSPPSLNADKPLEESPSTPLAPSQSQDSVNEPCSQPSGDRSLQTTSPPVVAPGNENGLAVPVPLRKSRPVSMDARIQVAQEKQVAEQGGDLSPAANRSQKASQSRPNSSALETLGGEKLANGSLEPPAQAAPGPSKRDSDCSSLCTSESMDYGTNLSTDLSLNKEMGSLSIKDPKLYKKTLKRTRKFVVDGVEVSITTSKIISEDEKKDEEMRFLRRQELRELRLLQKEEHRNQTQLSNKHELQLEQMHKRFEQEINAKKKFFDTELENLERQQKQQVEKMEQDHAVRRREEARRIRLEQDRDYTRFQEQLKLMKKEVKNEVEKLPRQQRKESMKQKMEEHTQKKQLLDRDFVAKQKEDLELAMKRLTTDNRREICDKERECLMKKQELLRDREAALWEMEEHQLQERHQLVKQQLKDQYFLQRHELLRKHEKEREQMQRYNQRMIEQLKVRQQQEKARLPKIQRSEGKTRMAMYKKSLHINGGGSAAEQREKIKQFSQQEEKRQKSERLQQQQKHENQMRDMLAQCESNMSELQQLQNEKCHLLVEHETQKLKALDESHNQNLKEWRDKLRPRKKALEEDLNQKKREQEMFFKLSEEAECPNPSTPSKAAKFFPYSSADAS
High affinity nerve growth factor receptor (Homo sapiens), sequence (P04629 33-796 limits assumed): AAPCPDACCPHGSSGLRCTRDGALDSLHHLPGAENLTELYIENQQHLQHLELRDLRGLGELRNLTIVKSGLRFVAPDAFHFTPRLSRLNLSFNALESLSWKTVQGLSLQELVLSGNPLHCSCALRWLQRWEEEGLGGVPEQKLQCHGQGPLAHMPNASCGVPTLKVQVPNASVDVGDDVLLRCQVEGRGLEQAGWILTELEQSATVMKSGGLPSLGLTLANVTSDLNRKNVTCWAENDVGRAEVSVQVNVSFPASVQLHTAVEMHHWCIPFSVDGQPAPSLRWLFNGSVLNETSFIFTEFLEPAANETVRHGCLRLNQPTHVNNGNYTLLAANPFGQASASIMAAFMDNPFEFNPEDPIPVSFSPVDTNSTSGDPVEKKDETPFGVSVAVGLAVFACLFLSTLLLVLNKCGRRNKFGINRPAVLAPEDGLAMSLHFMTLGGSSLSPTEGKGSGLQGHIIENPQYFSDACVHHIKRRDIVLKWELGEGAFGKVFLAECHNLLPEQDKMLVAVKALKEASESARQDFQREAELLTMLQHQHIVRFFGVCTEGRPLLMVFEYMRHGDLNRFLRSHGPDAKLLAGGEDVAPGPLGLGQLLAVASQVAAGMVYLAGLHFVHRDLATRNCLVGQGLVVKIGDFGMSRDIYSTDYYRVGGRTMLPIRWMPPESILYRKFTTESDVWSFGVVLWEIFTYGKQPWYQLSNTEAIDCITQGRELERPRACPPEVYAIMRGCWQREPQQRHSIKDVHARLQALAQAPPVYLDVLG
BDNF/NT-3 growth factors receptor (Homo sapiens), sequence (Q16620 32-822 limits assumed): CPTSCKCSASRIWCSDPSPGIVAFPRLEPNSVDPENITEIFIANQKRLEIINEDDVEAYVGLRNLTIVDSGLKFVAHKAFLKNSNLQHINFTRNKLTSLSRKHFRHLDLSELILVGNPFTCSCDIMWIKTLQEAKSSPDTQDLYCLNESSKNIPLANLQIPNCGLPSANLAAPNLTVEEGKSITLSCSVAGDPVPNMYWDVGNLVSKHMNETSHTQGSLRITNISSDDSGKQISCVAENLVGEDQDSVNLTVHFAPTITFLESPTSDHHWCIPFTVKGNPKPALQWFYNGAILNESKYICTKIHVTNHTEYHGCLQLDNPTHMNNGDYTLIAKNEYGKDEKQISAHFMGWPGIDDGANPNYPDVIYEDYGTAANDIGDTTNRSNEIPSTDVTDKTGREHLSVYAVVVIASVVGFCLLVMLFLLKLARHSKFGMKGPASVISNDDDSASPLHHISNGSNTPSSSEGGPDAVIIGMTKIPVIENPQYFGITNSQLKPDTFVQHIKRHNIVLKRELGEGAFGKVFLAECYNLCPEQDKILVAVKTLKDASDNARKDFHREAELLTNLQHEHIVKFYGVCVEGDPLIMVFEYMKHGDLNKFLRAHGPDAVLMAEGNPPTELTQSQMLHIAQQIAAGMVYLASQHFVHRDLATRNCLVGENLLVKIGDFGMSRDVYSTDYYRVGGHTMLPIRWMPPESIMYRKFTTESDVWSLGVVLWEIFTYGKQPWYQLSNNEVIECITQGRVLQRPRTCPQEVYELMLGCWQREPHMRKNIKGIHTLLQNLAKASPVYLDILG
NT-3 growth factor receptor (Homo sapiens), sequence (Q16288 32-839 limits assumed): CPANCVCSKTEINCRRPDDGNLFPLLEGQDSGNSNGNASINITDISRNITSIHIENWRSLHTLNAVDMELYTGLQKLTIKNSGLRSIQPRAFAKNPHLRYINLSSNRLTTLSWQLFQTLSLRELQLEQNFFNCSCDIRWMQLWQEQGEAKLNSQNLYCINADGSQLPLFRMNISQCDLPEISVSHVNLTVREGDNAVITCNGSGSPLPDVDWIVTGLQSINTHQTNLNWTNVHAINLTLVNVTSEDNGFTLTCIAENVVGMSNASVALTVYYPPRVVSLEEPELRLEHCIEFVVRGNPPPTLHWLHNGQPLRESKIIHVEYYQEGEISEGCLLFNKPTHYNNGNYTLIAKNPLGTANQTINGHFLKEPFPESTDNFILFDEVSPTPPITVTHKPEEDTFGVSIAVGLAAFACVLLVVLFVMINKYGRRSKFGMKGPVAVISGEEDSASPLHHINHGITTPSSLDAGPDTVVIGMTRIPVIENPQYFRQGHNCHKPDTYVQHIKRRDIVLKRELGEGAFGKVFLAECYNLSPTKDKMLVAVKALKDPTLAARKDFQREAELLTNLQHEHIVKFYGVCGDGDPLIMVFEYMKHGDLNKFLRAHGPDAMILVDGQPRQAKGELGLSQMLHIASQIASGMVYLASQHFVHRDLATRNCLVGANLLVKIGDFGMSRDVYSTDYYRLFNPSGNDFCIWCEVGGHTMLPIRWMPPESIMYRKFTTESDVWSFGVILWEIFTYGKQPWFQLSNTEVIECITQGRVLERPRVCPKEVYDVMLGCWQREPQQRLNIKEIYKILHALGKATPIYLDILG
Aurora kinase B (Homo sapiens), sequence (Q96GD4 whole entry): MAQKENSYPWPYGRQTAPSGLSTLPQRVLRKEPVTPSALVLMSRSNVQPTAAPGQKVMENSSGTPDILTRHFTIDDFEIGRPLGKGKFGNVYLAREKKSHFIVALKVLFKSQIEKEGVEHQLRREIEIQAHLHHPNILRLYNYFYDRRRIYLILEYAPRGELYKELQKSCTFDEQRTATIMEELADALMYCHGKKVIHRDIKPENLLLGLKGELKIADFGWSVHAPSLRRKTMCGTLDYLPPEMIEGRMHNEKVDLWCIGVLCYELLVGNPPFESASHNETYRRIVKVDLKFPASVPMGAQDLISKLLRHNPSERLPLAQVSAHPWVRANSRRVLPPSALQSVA

## FC(F)(F)CNc1nccc(-c2cnn3ncccc23)n1
[1]
  inhibition: 2.2%
[2]
  inhibition: 0.64%
[3]
  inhibition: -0.08%
[4]
  inhibition: 0.73%
[5]
  inhibition: 0.22%
[6]
  inhibition: -0.11%
[7]
  inhibition: 1.8%
[8]
  inhibition: -4.86%
[9]
  inhibition: 8.83%
[10]
  inhibition: 2.68%
[11]
  inhibition: 1.83%
[12]
  inhibition: 1.65%
[13]
  inhibition: 4.22%
[14]
  inhibition: 0.63%
[15]
  inhibition: 2.77%
[16]
  inhibition: 2.56%
[17]
  inhibition: 6.33%
[18]
  inhibition: -0.83%
[19]
  inhibition: 1.5%
[20]
  inhibition: 1.9%

## O=C(O[C@H]1CN[C@H](C#Cc2cc3ncnc(Nc4ccc5c(ccn5Cc5cc(F)ccc5F)c4)c3s2)C1)N1CCOCC1
[1]
  inhibition: 0.61%
[2]
  inhibition: 1.99%
[3]
  inhibition: 3.22%
[4]
  inhibition: 2.18%
[5]
  inhibition: 2.92%
[6]
  inhibition: 3.8%
[7]
  inhibition: 5.25%
[8]
  inhibition: -1.85%
[9]
  inhibition: 9.66%
[10]
  inhibition: 4.5%
[11]
  inhibition: 9.24%
[12]
  inhibition: 5.02%
[13]
  inhibition: 8.88%
[14]
  inhibition: 1.44%
[15]
  inhibition: 9.49%
[16]
  inhibition: 8.09%
[17]
  inhibition: 7.76%
[18]
  inhibition: 1.18%
[19]
  inhibition: 2.82%
[20]
  inhibition: 5.04%

## CS(=O)(=O)CCNCc1ccc(-c2ccc3ncnc(Nc4ccc(OCc5cccc(C(F)(F)F)c5)cc4)c3c2)o1
[1]
  inhibition: 7.21%
[2]
  inhibition: 4.9%
[3]
  inhibition: 17.5%
[4]
  inhibition: 3%
[5]
  inhibition: 10.1%
[6]
  inhibition: 5.9%
[7]
  inhibition: 5.59%
[8]
  inhibition: -2.56%
[9]
  inhibition: 8.3%
[10]
  inhibition: 3.79%
[11]
  inhibition: 4.78%
[12]
  inhibition: 5.65%
[13]
  inhibition: 4.87%
[14]
  inhibition: 1.93%
[15]
  inhibition: 4.53%
[16]
  inhibition: 9.88%
[17]
  inhibition: 11.7%
[18]
  inhibition: -0.93%
[19]
  inhibition: 2.32%
[20]
  inhibition: 2.66%

## CNC(=O)c1ncccc1Nc1nc(Nc2cc3c(cc2OC)CCCN3C(=O)CN(C)C)nc2[nH]ccc12
[1]
  inhibition: 6.12%
[2]
  inhibition: 3.17%
[3]
  inhibition: 5.34%
[4]
  inhibition: 2.2%
[5]
  inhibition: 5.36%
[6]
  inhibition: 3.73%
[7]
  inhibition: 1.5%
[8]
  inhibition: -3.3%
[9]
  inhibition: 35.2%
[10]
  inhibition: 2.64%
[11]
  inhibition: 6.59%
[12]
  inhibition: 3.79%
[13]
  inhibition: 8.73%
[14]
  inhibition: 2.36%
[15]
  inhibition: 4.16%
[16]
  inhibition: 7.25%
[17]
  inhibition: 4.81%
[18]
  inhibition: 1.56%
[19]
  inhibition: 4.18%
[20]
  inhibition: 4.22%

## COc1cc(N2CCN(C(C)C)CC2)ccc1Nc1nc(Nc2cccc3ncccc23)c2cc[nH]c2n1
[1]
  inhibition: 1.49%
[2]
  inhibition: 0.73%
[3]
  inhibition: 0.22%
[4]
  inhibition: 0.87%
[5]
  inhibition: 0.74%
[6]
  inhibition: 0.48%
[7]
  inhibition: 3.98%
[8]
  inhibition: -4.59%
[9]
  inhibition: 69.5%
[10]
  inhibition: 0.64%
[11]
  inhibition: 4.47%
[12]
  inhibition: 0.66%
[13]
  inhibition: 4.9%
[14]
  inhibition: 0.27%
[15]
  inhibition: -0.31%
[16]
  inhibition: 1.54%
[17]
  inhibition: 0.74%
[18]
  inhibition: 2.02%
[19]
  inhibition: 2.89%
[20]
  inhibition: 1.88%

## COC(=O)Nc1nc2ccc(Oc3ccc(NC(=O)Nc4cc(C(F)(F)F)ccc4F)cc3)cc2s1
[1]
  inhibition: 81.5%
[2]
  inhibition: 24.9%
[3]
  inhibition: 61%
[4]
  inhibition: 25.7%
[5]
  inhibition: 88.5%
[6]
  inhibition: 1.96%
[7]
  inhibition: 2.35%
[8]
  inhibition: -0.09%
[9]
  inhibition: 9.84%
[10]
  inhibition: 1.12%
[11]
  inhibition: 7.02%
[12]
  inhibition: 5.4%
[13]
  inhibition: 30.8%
[14]
  inhibition: 9.05%
[15]
  inhibition: 50.4%
[16]
  inhibition: 24.5%
[17]
  inhibition: 55.4%
[18]
  inhibition: 10.7%
[19]
  inhibition: 28.6%
[20]
  inhibition: 2.18%
